Bioassay records from PubChem BioAssay.
Shown are actives, neighbours in structure and some others; about 11% of the full set was active somewhere.
Pf growth 96h: P. falciparum growth inhibition at 96 hour, primary screen for plastid delayed-death inhibitors. 320,000 tested, 6.9% active. P. falciparum luciferase reporter growth, 96 h. Potency, µM (titrated, usually from 28.7 µM), without a hit: at the top dose activity change, negative = inhibition, usual class: inhibitors
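Parasite growth measured via integrated firefly luciferase reporter in P. falciparum. Infected erythrocytes at 2% hematocrit, 0.05% parasitemia final were treated 96 hours at 37 C under 5% CO2, and luminescence was read.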
AmpC inh detg: AmpC beta-lactamase inhibition with detergent present; P00811; AmpC hydrolysis of nitrocefin, absorbance 480 nm, 0.01% Triton; Potency, µM (doses to about 114 µM), without a hit: top-dose activity change, negative = inhibition, actives largely listed as inhibitors; 370,000 tested, 0.041% active; AID 485294;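 further: 0% = no-compound wells and -100% = no-enzyme wells; nearly all actives have a fitted effect of over 25% in size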
Target sequence (P00811 whole entry, looked up): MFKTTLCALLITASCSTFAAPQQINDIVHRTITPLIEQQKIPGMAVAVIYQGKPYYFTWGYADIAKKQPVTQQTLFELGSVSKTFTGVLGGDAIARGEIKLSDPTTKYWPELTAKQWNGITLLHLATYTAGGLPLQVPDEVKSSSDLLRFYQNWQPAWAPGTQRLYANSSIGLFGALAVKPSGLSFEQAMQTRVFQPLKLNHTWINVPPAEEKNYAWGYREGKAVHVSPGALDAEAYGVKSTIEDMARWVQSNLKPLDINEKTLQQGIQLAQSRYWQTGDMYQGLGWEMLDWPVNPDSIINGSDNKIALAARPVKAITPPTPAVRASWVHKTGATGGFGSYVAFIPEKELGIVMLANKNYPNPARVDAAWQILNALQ
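20 mM phosphate pH 7.0 + 0.01% (detergent screen) or 0.0001% Triton X-100; 5.3 nM AmpC reagent; cpd preinc 15 min RT; nitrocefin (800 uM stock) to start; A480 q20 s × 4 min; Activity was normalised to no-enzyme and no-compound control wells.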
AmpC inh no detg: blocks E. coli AmpC beta-lactamase in detergent-free assay | P00811 | AmpC nitrocefin hydrolysis, absorbance 480 nm, 0.0001% Triton | Potency, µM (series often up to 57.1 µM), without a hit: at the highest dose activity change, negative = inhibition, actives largely listed as inhibitors | 330,000 tested, 0.52% active;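 further: plate controls were no compound for no effect and no enzyme for full effect; nearly all actives have a fitted effect of over 20% in size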
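20 mM phosphate pH 7.0 + 0.01% (detergent screen) or 0.0001% Triton X-100; 5.3 nM AmpC reagent; cpd preinc 15 min RT; nitrocefin (800 uM stock) to start; A480 q20 s × 4 min; Activity was normalised to no-enzyme and no-compound control wells.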
HCV inhibitor: blocks hepatitis C virus; Huh7.5.1 HCVcc-Cre infection, luciferase reporter, 44 h; Potency, µM (series often up to 41.8 µM), for the others: top-dose activity change, negative = inhibition, usual class: inhibitors; 340,000 tested, 3.4% active
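Whole-lifecycle infectious HCVcc-Cre system; cells 1,000/well, compound then virus (~0.5 moi) added 4 h after plating, 44 h culture. Luciferase read 15 sec following 15 min substrate incubation, room temp.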
AMA1-RON2 inh: AMA1-RON2 (P. falciparum) interaction inhibition | AlphaScreen AMA1-biotinylated RON2 peptide binding | Potency, µM (titrated, usually from 58.2 µM), inactives show at the top dose activity change, negative = inhibition, most hits filed as inhibitors | 360,000 tested, 0.2% active;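 further: 0% = vehicle wells and -100% = peptide control; nearly all actives have a fitted effect of over 45% in size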
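AMA1 (3D7) with his tag at 25 nM final met compounds first, then biotinylated RON2 peptide at 25 nM; detection used donor plus acceptor beads, 10 µg/mL apiece, read by AlphaScreen after 30 min at room temperature.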
Pf growth 48h: P. falciparum growth inhibition at 48 hours (one generation). P. falciparum luciferase growth in erythrocytes, 48 h. 310,000 tested, 5.9% active. Potency, µM (titrated, usually from 28.7 µM), without a hit: at the top dose activity change, negative = inhibition, actives largely listed as inhibitors. AID 504832
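Read-out is firefly luciferase luminescence from an integrated reporter in P. falciparum, so falling signal marks reduced parasite growth. Infected erythrocytes were at 2% hematocrit and 0.1% parasitemia (final) in Albumax-supplemented RPMI 1640.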
The depositor's hits bear a star; [ ] = remark or other dose. The call rests on the fitted dose curve; in most records, active means well fitted curve in the direction sought with a large enough effect; inconclusive means small, poorly fitted or top-dose-only effect, or another doubt; inactive means no such curve, though single readings can be large; an effect the other way counts as inactive or inconclusive. Unless noted, on the % scale 0 is the no-effect control and ±100 the full control effect; potency means the concentration at half of the fitted maximal effect.

Screening Cc1ccc(N2CCN(C(=O)c3ccccc3)CC2)c(C)c1 returned Pf growth 96h inconclusive, AmpC inh detg 4%, AmpC inh no detg 25%, HCV inhibitor -8%, AMA1-RON2 inh 0% and Pf growth 48h inconclusive.
`c1cncc(CNc2ncnc3sc4c(c23)CCC4)c1` gave Pf growth 96h 4%, AmpC inh detg -6%, AmpC inh no detg -23%, HCV inhibitor inconclusive, AMA1-RON2 inh 16% and Pf growth 48h 9%.
Screening CCC(CO)Oc1cc(NCc2ccc(C(C)(C)C)cc2)c2ncn(C(C)C)c2c1 (centres undefined) returned AmpC inh no detg 102%, HCV inhibitor 7.9µM* and AMA1-RON2 inh -29%.
O=C1CSC(c2cn(-c3ccccc3)nc2-c2cc3ccccc3o2)N1Cc1ccccc1 (centres undefined) was read as Pf growth 96h 4.1µM*, AmpC inh detg inconclusive, AmpC inh no detg -16%, HCV inhibitor inconclusive and AMA1-RON2 inh -6%.
O=C(N/N=C/c1ccc(Sc2ccccn2)o1)c1cc2ccccc2cc1O was read as Pf growth 96h inconclusive, AmpC inh detg 1%, AmpC inh no detg 18µM*, HCV inhibitor 31%, AMA1-RON2 inh 55% and Pf growth 48h inconclusive.
`CCc1ccc(S(=O)(=O)N2c3ccc(C)cc3C3CN(C)CCC32)cc1` (centres undefined) gave Pf growth 96h inconclusive, AmpC inh detg inconclusive, AmpC inh no detg 107%, HCV inhibitor inconclusive, AMA1-RON2 inh -6%[11.6 µM] and Pf growth 48h 10µM*.
Screening CCC(C)(C)n1nnnc1CN1CCC(NC(=O)c2ccccc2C)CC1 returned Pf growth 96h 27%, AmpC inh detg -5%, AmpC inh no detg -10%, HCV inhibitor -9%, AMA1-RON2 inh -9% and Pf growth 48h -27%.
`Cc1ccc2cc3cc(C(=O)NCc4ccco4)oc3nc2c1` gave Pf growth 96h inconclusive, AmpC inh detg -12%, AmpC inh no detg -27%, HCV inhibitor -6%, AMA1-RON2 inh -13% and Pf growth 48h 2.9µM*.
`CCc1cccc(CC)c1NC(=O)Cn1nnc2sc3c(c2c1=O)CCCC3` gave AmpC inh detg 26%.
`Cc1cccc(N(CC(=O)NCc2ccco2)C(=O)CCC(=O)Nc2ccccn2)c1C` gave Pf growth 96h 1.9µM*, AmpC inh detg 0%, AmpC inh no detg 27%, HCV inhibitor 9%, AMA1-RON2 inh -2% and Pf growth 48h 0%.
`CCS(=O)(=O)N1CC(=O)N(c2cc(C)cc(C)c2)C(C)(C(=O)NC2CCCCC2)C1` (centres undefined) gave AmpC inh detg 16%.
For Cc1cc(C)n(-c2nc3ccccc3nc2Nc2ccc(Cl)c(Cl)c2)n1 the results were AmpC inh detg 10%.
Screening O=C1C(Oc2ccccc2)C(c2cccs2)N1Cc1ccc2c(c1)OCO2 (centres undefined) returned Pf growth 96h inconclusive, AmpC inh detg -2%, AmpC inh no detg -35%, HCV inhibitor inconclusive, AMA1-RON2 inh 0% and Pf growth 48h inconclusive.
O=c1cc(-c2ccccc2)oc2ccc(O)cc12 was read as Pf growth 96h 89%, AmpC inh detg -2%, AmpC inh no detg -28%, HCV inhibitor inconclusive, AMA1-RON2 inh -3% and Pf growth 48h 83%.
`CC(=O)c1ccc(N2CCN(C(=O)c3cc4ccc5cccnc5c4[nH]3)CC2)cc1` gave AmpC inh detg 18%.
Screening CCOC(=O)c1noc2ncnc(Nc3cccc(OC)c3)c12 returned AmpC inh detg -7%.
